Reference: PubChem BioAssay (Tox21)
Inconclusive results are not listed. Activity calls are given as the source filed them. Calls come from the whole dose curve; as a rule, active = well fitted curve in the direction sought with a large enough effect in the repeat runs; inconclusive = weak or mixed curves; inactive = no such curve, though single readings can be large; an effect the other way counts as inactive or inconclusive.

What was measured:
[1] = A CellTox Green Cytotoxicity Assay to monitor cytotoxicity in HEK293 cells - 40 hour (AID 1224871); note: nearly all actives have a fitted effect of over 45% in size
Procedure, shortened: (§1)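 Dead-cell fluorescence measured kinetically: asymmetric cyanine dye, HEK293, 600 cells/well, 5 h settle, 23 nL cpd/DMSO, 37 C, reads 0–40 h every 8 h.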

[2] = qHTS RealTime-Glo MT Cell Viability Assay in HEK293 cells - 16 hour (AID 1224872); note: nearly all actives have a fitted effect of over 50% in size; note: potency is the fitted concentration of half-maximal effect; for activity change, negative = cytotoxicity: top concentration of the series differs between compounds
Procedure, shortened: (§2)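 Quantitative high-throughput screen of the Tox21 10K library in HEK293: cells and RealTime-Glo reagents plated together, compound added at 5 h, luminescence monitored through 40 h at 37 C.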

[3] = qHTS RealTime-Glo MT Cell Viability Assay in HepG2 cells - 8 hour (AID 1224873); note: nearly all actives have a fitted effect of over 55% in size
Procedure, shortened: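 Real-time viability: cells seeded at 600 per well together with NanoLuc and cell-permeant prosubstrate, compounds added after 5 h incubation. Luminescence tracked at 0, 8, 16, 24, 32 and 40 h of exposure.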

[4] = qHTS RealTime-Glo MT Cell Viability Assay in HEK293 cells - 40 hour (AID 1224874); conditions: RealTime-Glo luminescence; max response: hits give low values; note: nearly all actives have a fitted effect of over 50% in size; note: potency is the fitted concentration of half-maximal effect
Procedure, shortened: (§3)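 600 HEK293 cells per well, dispensed already mixed with RealTime-Glo MT reagents. Compound dosing came 5 h later. The same wells were read for luminescence at 0, 8, 16, 24, 32 and 40 h of exposure at 37 C.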

[5] = A CellTox Green Cytotoxicity Assay to monitor cytotoxicity in HEK293 cells - 24 hour (AID 1224875); note: series mostly up to about 77 µM; nearly all actives have a fitted effect of over 45% in size
Procedure, shortened: as §1

[6] = A CellTox Green Cytotoxicity Assay to monitor cytotoxicity in HepG2 cells - 16 hour (AID 1224876); note: nearly all actives have a fitted effect of over 45% in size
Procedure, shortened: (§4)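 First, HepG2 cells (600/well) mixed with reagent were plated; second, after 5 h at 37 C they received compounds via pintool; third, fluorescence was measured at 0 h through 40 h at 8 h intervals.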

[7] = A CellTox Green Cytotoxicity Assay to monitor cytotoxicity in HepG2 cells - 24 hour (AID 1224878); note: nearly all actives have a fitted effect of over 45% in size
Procedure, shortened: as §4

[8] = A CellTox Green Cytotoxicity Assay to monitor cytotoxicity in HepG2 cells - 40 hour (AID 1224879); note: nearly all actives have a fitted effect of over 40% in size; note: potency is the fitted concentration of half-maximal effect
Procedure, shortened: as §4

[9] = qHTS RealTime-Glo MT Cell Viability Assay in HEK293 cells - 0 hour (AID 1224880)
Procedure, shortened: as §3

[10] = A CellTox Green Cytotoxicity Assay to monitor cytotoxicity in HEK293 cells - 32 hour (AID 1224881); note: nearly all actives have a fitted effect of over 40% in size
Procedure, shortened: as §1

[11] = A CellTox Green Cytotoxicity Assay to monitor cytotoxicity in HepG2 cells - 32 hour (AID 1224883); note: nearly all actives have a fitted effect of over 50% in size; note: potency is the fitted concentration of half-maximal effect
Procedure, shortened: as §4

[12] = A CellTox Green Cytotoxicity Assay to monitor cytotoxicity in HEK293 cells - 8 hour (AID 1224884); note: nearly all actives have a fitted effect of over 35% in size
Procedure, shortened: as §1

[13] = qHTS RealTime-Glo MT Cell Viability Assay in HepG2 cells - 16 hour (AID 1224885); note: nearly all actives have a fitted effect of over 50% in size
Procedure, shortened: (§5)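 Compound treatment began 5 h after plating HepG2 cells (600/well) with NanoLuc luciferase and prosubstrate. Plates stayed at 37 C for 40 h; luminescence was captured at six time points, 0 h through 40 h.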

[14] = qHTS RealTime-Glo MT Cell Viability Assay in HEK293 cells - 24 hour (AID 1224886); note: nearly all actives have a fitted effect of over 50% in size; note: potency is the fitted concentration of half-maximal effect; for activity change, negative = cytotoxicity: top concentration of the series differs between compounds
Procedure, shortened: as §2

[15] = qHTS RealTime-Glo MT Cell Viability Assay in HEK293 cells - 8 hour (AID 1224887); note: nearly all actives have a fitted effect of over 50% in size; note: potency is the fitted concentration of half-maximal effect; for activity change, negative = cytotoxicity: top concentration of the series differs between compounds
Procedure, shortened: as §3

[16] = A CellTox Green Cytotoxicity Assay to monitor cytotoxicity in HEK293 cells - 16 hour (AID 1224888); note: nearly all actives have a fitted effect of over 35% in size
Procedure, shortened: as §1

[17] = qHTS RealTime-Glo MT Cell Viability Assay in HepG2 cells - 0 hour (AID 1224889); note: nearly all actives have a fitted effect of over 50% in size
Procedure, shortened: as §5

[18] = A CellTox Green Cytotoxicity Assay to monitor cytotoxicity in HepG2 cells - 8 hour (AID 1224890); note: nearly all actives have a fitted effect of over 45% in size
Procedure, shortened: as §4

[19] = A CellTox Green Cytotoxicity Assay to monitor cytotoxicity in HepG2 cells - 0 hour (AID 1224882); note: nearly all actives have a fitted effect of over 35% in size
Procedure, shortened: as §4

[20] = qHTS RealTime-Glo MT Cell Viability Assay in HepG2 cells - 32 hour (AID 1224877); note: nearly all actives have a fitted effect of over 55% in size
Procedure, shortened: as §5
% is set by controls: 0 for no effect and ±100 for the full control effect.

NS(=O)(=O)c1cc2c(cc1Cl)CN(C1CCCCC1)C2=O
active: Potency [2] 10.7 µM | Potency [4] 9.52 µM | Potency [14] 9.52 µM | Potency [15] 9.52 µM
inactive: Potency [1] | outcome [3] | outcome [5] | outcome [6] | outcome [7] | Potency [8] | Potency [9] | Potency [10] | Potency [11] | Potency [12] | outcome [13] | outcome [16] | Potency [17] | outcome [18]

CCCCOC(=O)c1ccccc1
inactive: Potency [1] | Potency [2] | outcome [3] | max response [4] 4.16% | outcome [5] | outcome [6] | outcome [7] | Potency [8] | Potency [9] | Potency [10] | outcome [19] | Potency [11] | Potency [14] | Potency [15] | outcome [16] | Potency [17] | outcome [18]

C=C(C)C(=O)OCc1ccccc1
inactive: Potency [1] | Potency [2] | outcome [3] | max response [4] -7.63% | outcome [5] | outcome [6] | outcome [7] | Potency [8] | Potency [10] | outcome [19] | Potency [11] | Potency [12] | outcome [13] | Potency [15] | outcome [16] | Potency [17] | outcome [18]

Nc1nnc(-c2cccc(Cl)c2Cl)c(N)n1
inactive: Potency [1] | outcome [5] | outcome [6] | outcome [7] | Potency [8] | Potency [10] | outcome [19] | Potency [11] | Potency [12] | outcome [16] | outcome [18]

CCCCCCCC/C=C\CCCCCCCC(=O)OCCCC
inactive: cytotoxicity increase [1] -33.9% [at 15.8 µM] | viability change, negative = cytotoxic [3] -0.413% [at 15.8 µM] | activity change [5] -32.5% [at 15.8 µM] | cytotoxicity increase [6] -7.79% [at 15.8 µM] | activity change, negative = cytotoxic [20] 6.1% [at 15.8 µM] | cytotoxicity [7] -11.8% [at 15.8 µM] | cytotoxicity increase [8] -13.9% [at 15.8 µM] | activity change, negative = cytotoxicity [9] -2.24% [at 15.8 µM] | cytotoxicity increase [10] -35.2% [at 15.8 µM] | cytotoxicity increase [11] -13.6% [at 15.8 µM] | cytotoxicity increase [12] -25.9% [at 15.8 µM] | activity change, negative = cytotoxic [13] 1.32% [at 15.8 µM] | activity change, negative = cytotoxicity [17] -22.5% [at 15.8 µM] | cytotoxicity increase [18] -0.525% [at 15.8 µM]

CC(C)C(=O)OCCc1ccccc1
inactive: Potency [2] | outcome [3] | max response [4] -2.86% | outcome [5] | outcome [6] | outcome [7] | Potency [8] | Potency [9] | outcome [19] | Potency [11] | Potency [12] | outcome [13] | Potency [14] | Potency [15] | outcome [16] | Potency [17] | outcome [18]

Cc1nc2n(c(=O)c1CCN1CCC(c3noc4cc(F)ccc34)CC1)CCC[C@H]2O
inactive: cytotoxicity increase [1] 6.76% [at 15.8 µM] | viability change, negative = cytotoxic [3] -0.0945% [at 15.8 µM] | activity change [5] -3.48% [at 15.8 µM] | cytotoxicity increase [6] -0.968% [at 15.8 µM] | activity change, negative = cytotoxic [20] 0.664% [at 15.8 µM] | cytotoxicity [7] 0.861% [at 15.8 µM] | cytotoxicity increase [8] 0.318% [at 15.8 µM] | activity change, negative = cytotoxicity [9] 7.51% [at 15.8 µM] | cytotoxicity increase [10] 6.5% [at 15.8 µM] | cytotoxicity [19] -4% [at 15.8 µM] | cytotoxicity increase [11] 2.66% [at 15.8 µM] | cytotoxicity increase [12] 2.15% [at 15.8 µM] | activity change, negative = cytotoxic [13] -0.162% [at 15.8 µM] | activity change [16] 1.32% [at 15.8 µM] | activity change, negative = cytotoxicity [17] 2.14% [at 15.8 µM] | cytotoxicity increase [18] -0.979% [at 15.8 µM]
active: Potency [15] 3.69 µM

COc1ccc2nc(SCc3ncc(C)c(OC)c3C)[nH]c2c1
inactive: Potency [1] | outcome [3] | outcome [6] | outcome [20] | outcome [7] | Potency [8] | Potency [9] | Potency [10] | outcome [19] | Potency [11] | Potency [12] | outcome [13] | Potency [17] | outcome [18]

CC(C)(C)NC(N)=O
inactive: Potency [1] | Potency [2] | outcome [3] | max response [4] 1.11% | outcome [6] | outcome [20] | outcome [7] | Potency [8] | Potency [9] | Potency [10] | outcome [19] | Potency [11] | Potency [12] | outcome [13] | Potency [14] | Potency [15] | outcome [16] | Potency [17] | outcome [18]

O=C(/N=N/C(=O)OCc1ccccc1)OCc1ccccc1
inactive: Potency [1] | Potency [2] | max response [4] -13.7% | outcome [5] | outcome [6] | outcome [20] | outcome [7] | Potency [8] | Potency [9] | Potency [10] | outcome [19] | Potency [11] | Potency [12] | outcome [13] | Potency [14] | Potency [15] | outcome [16] | Potency [17] | outcome [18]

Cc1ccccc1C(=O)Nc1ccc(C(=O)N2CCCC(N(C)C)c3ccccc32)cc1 (stereo unspecified)
active: Potency [8] 6.74 µM | Potency [11] 7.56 µM
inactive: Potency [1] | Potency [2] | outcome [3] | outcome [5] | outcome [6] | Potency [9] | Potency [10] | outcome [19] | Potency [12] | Potency [15] | outcome [16] | Potency [17] | outcome [18]

O=C(O)Cc1ccc(Cl)cc1Cl
inactive: Potency [1] | Potency [2] | max response [4] -0.186% | outcome [5] | Potency [9] | Potency [10] | Potency [12] | outcome [13] | Potency [15] | outcome [16]

O=C(Nc1ccc(Cl)c(Cl)c1)C1CC1
inactive: Potency [1] | outcome [3] | outcome [6] | outcome [20] | outcome [7] | Potency [8] | Potency [9] | Potency [10] | outcome [19] | Potency [11] | Potency [12] | outcome [16] | Potency [17] | outcome [18]
active: Potency [2] 9.52 µM | Potency [4] 8.49 µM | Potency [14] 9.52 µM | Potency [15] 19 µM
